Among the data in the supplement of paper PMC9262897, “Low-cost anti-mycobacterial drug discovery using engineered E. coli” (Nature Communications, 2022) are growth values, retold here.

Structures can show the parent of a compound that is named as a salt. ± gives the standard deviation of the averaged measurements.

What all share (assay): growth (OD600 after 10 h); higher = more growth (less inhibition)
Test [1] relates to E. coli TESEC Alr+ wild-type control. The following applies: compound 0.1 mM; raw OD600 reference: median of DMSO wells 0.241, cell-free background 0.041. The protocol:
(§1)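 TESEC Mtb Alr E. coli, or the Alr+ wild-type control, in 384-well plates with Prestwick library compounds at 0.1 mM and 1% DMSO, across arabinose induction levels of 1E3 to 1E7 nM. Growth is read as OD600 after 10 h at 37 °C in triplicate biological replicates.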

Test [2] has as its system E. coli TESEC Mtb Alr. The following applies: compound 0.1 mM. How it is done: as §1
Another test deals with E. coli TESEC Mtb Asd. The following applies: compound 0.1 mM. How it is done: (§2)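 TESEC E. coli strains in which the native enzyme is deleted and replaced by arabinose-inducible Mtb Asd, DapB, CysH or TrpD, each grown in its selective medium. Strains were screened against the Prestwick library at 0.1 mM and 1% DMSO in 384-well format at low and high arabinose induction. Growth is read as OD600 after 10 h in triplicate.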

The test system of the next test is E. coli TESEC Mtb DapB. Particulars: compound 0.1 mM. How it is done:
as §2

Test [3] concerns E. coli TESEC Alr+ wild-type control. Particulars: compound 0.1 mM; raw OD600 reference: median of DMSO wells 0.49, cell-free background 0.052. How it is done:
(§3)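 TESEC Mtb Alr E. coli (ΔaraC ΔtolC ΔentC Δalr ΔdadX, arabinose-inducible Mtb Alr) or the Alr+ wild-type control strain, grown in defined M9-fructose medium without D-alanine in 96-well plates with Prestwick library compounds at 0.1 mM and 1% DMSO. Low Alr induction is 0.1 µM arabinose and high induction is 10 mM arabinose.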

In test [4] the test system is E. coli TESEC Mtb Alr. The following applies: compound 0.1 mM. The protocol:
as §3
This is another data set of the same source.

The mark [5] stands for this setting: arabinose 1000 nM, raw OD600 reference: median of DMSO wells 0.294, cell-free background 0.041.
[6] abbreviates: arabinose 10000 nM, raw OD600 reference: median of DMSO wells 0.264, cell-free background 0.041.
The mark [7] stands for this setting: arabinose 100000 nM, raw OD600 reference: median of DMSO wells 0.201, cell-free background 0.041.
[8] abbreviates: arabinose 1000000 nM, raw OD600 reference: median of DMSO wells 0.193, cell-free background 0.041.
Where [9] appears, read: arabinose 10000000 nM, raw OD600 reference: median of DMSO wells 0.146, cell-free background 0.041.
The mark [10] stands for this setting: arabinose induction (level): High, raw OD600 reference: median of DMSO wells 0.331, cell-free background 0.041.
[11] abbreviates: arabinose induction (level): Low, raw OD600 reference: median of DMSO wells 0.417, cell-free background 0.041.
Setting [12] is: arabinose induction (level): High, raw OD600 reference: median of DMSO wells […], cell-free background 0.041.
Setting [13] is: arabinose induction (level): Low, raw OD600 reference: median of DMSO wells 0.227, cell-free background 0.041.
Setting [14] is: arabinose 100 nM, raw OD600 reference: median of DMSO wells 0.413, cell-free background 0.052.
[15] abbreviates: arabinose 10000000 nM, raw OD600 reference: median of DMSO wells […], cell-free background 0.052.

Take `N=C(N)NCCN1CCCCCCC1` [Guanethidine sulfate]: the growth was determined as 0.255 ± 0.0095 in test [1]; 0.298 ± 0.027 with E. coli TESEC Mtb Alr [2] (setting [5]); 0.266 ± 0.0054 in the test on E. coli TESEC Mtb Alr [2] (setting [6]); 0.24 ± 0.012 in the test with E. coli TESEC Mtb Alr [2] (setting [7]); 0.173 ± 0.011 in the test with E. coli TESEC Mtb Alr [2] (setting [8]); 0.168 ± 0.011 in the test with E. coli TESEC Mtb Alr [2] (setting [9]). In addition, the growth with E. coli TESEC Mtb Asd (setting [10]) was found to be 0.291 ± 0.094; in the test on E. coli TESEC Mtb Asd (setting [11]), 0.366 ± 0.069; with E. coli TESEC Mtb DapB (setting [12]), 0.205 ± 0.0096; with E. coli TESEC Mtb DapB (setting [13]), 0.247 ± 0.008; in test [3], 0.468 ± 0.04; in the test on E. coli TESEC Mtb Alr [4] (setting [14]) it was 0.419 ± 0.008. In the test with E. coli TESEC Mtb Alr [4] (setting [15]), this molecule showed a growth of 0.384 ± 0.015.

For `COc1ccccc1O` [Guaiacol], the growth was 0.255 ± 0.0046 in test [1]; 0.314 ± 0.0073 in the test on E. coli TESEC Mtb Alr [2] (setting [5]); 0.2742 ± 0.0019 in the test on E. coli TESEC Mtb Alr [2] (setting [6]); 0.192 ± 0.012 in the test with E. coli TESEC Mtb Alr [2] (setting [7]); 0.203 ± 0.012 in the test on E. coli TESEC Mtb Alr [2] (setting [8]); 0.135 ± 0.0042 in the test on E. coli TESEC Mtb Alr [2] (setting [9]). For the same molecule, the growth in the test on E. coli TESEC Mtb Asd (setting [10]) was 0.212 ± 0.031; in the test on E. coli TESEC Mtb Asd (setting [11]), 0.364 ± 0.063; in the test on E. coli TESEC Mtb DapB (setting [12]), 0.19 ± 0.008; in the test on E. coli TESEC Mtb DapB (setting [13]), 0.202 ± 0.028; in test [3], 0.558 ± 0.079; in the test with E. coli TESEC Mtb Alr [4] (setting [14]), 0.407 ± 0.016. The same molecule came in with a growth in the test with E. coli TESEC Mtb Alr [4] (setting [15]) of 0.356 ± 0.009.

Consider `CCc1c(C)[nH]c2c1C(=O)C(CN1CCOCC1)CC2` (configuration not stated) [Molindone hydrochloride], for which the growth in test [1] stood at 0.221 ± 0.013; in the test on E. coli TESEC Mtb Alr [2] (setting [5]), 0.3135 ± 0.00076; in the test with E. coli TESEC Mtb Alr [2] (setting [6]), 0.251 ± 0.011; in the test on E. coli TESEC Mtb Alr [2] (setting [7]), 0.202 ± 0.018; with E. coli TESEC Mtb Alr [2] (setting [8]), 0.166 ± 0.0061; with E. coli TESEC Mtb Alr [2] (setting [9]), 0.1542 ± 0.0015. Further, the growth amounted to 0.274 ± 0.06 in the test on E. coli TESEC Mtb Asd (setting [10]); 0.36 ± 0.064 in the test on E. coli TESEC Mtb Asd (setting [11]); 0.189 ± 0.0083 with E. coli TESEC Mtb DapB (setting [12]); 0.25 ± 0.025 in the test with E. coli TESEC Mtb DapB (setting [13]); 0.472 ± 0.013 in test [3]; 0.409 ± 0.016 with E. coli TESEC Mtb Alr [4] (setting [14]). In addition, the growth with E. coli TESEC Mtb Alr [4] (setting [15]) was found to be 0.33 ± 0.017.

On to `CCOC(=O)O[C@]1(C(=O)COC(=O)CC)CC[C@H]2[C@@H]3CCC4=CC(=O)C=C[C@]4(C)[C@H]3[C@@H](O)C[C@@]21C` [Prednicarbate], for which the growth in test [1] amounted to 0.201 ± 0.0033; in the test on E. coli TESEC Mtb Alr [2] (setting [5]), 0.268 ± 0.0098; with E. coli TESEC Mtb Alr [2] (setting [6]), 0.271 ± 0.0029; in the test with E. coli TESEC Mtb Alr [2] (setting [7]) it was 0.269 ± 0.025; in the test with E. coli TESEC Mtb Alr [2] (setting [8]) it was 0.199 ± 0.012; in the test with E. coli TESEC Mtb Alr [2] (setting [9]), 0.174 ± 0.013. Further, the growth with E. coli TESEC Mtb Asd (setting [10]) amounted to 0.438 ± 0.024; in the test with E. coli TESEC Mtb Asd (setting [11]), 0.37 ± 0.053; in the test with E. coli TESEC Mtb DapB (setting [12]), 0.193 ± 0.008; with E. coli TESEC Mtb DapB (setting [13]) it was 0.237 ± 0.026; in test [3] it was 0.38 ± 0.015; in the test on E. coli TESEC Mtb Alr [4] (setting [14]), 0.401 ± 0.0095. Further, the growth in the test on E. coli TESEC Mtb Alr [4] (setting [15]) worked out at 0.28 ± 0.027.
